# Results: the supplement of paper PMC6555819
# What was measured:
# Experiment in all cases: PBM binding z-score (relative to random genomic background probes); higher = stronger binding; sequences stand for … in GC…GCGATTGACAGCGTAGAATGAAGG
# [1] = test system: PPARg:RXRa DBDmut IVT, anti-RXR (DBD mutation: RXRa K156A/R161A, NR concentration 270 nM, RXRa partner concentration 90 nM)
# How it was run: (§1)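 Random background probes are the reference for binding z-scores. These scores derive from regression-normalized fluorescence on custom Agilent 4×180K protein-binding microarrays incubated 1 h with ligand-free nuclear receptor dimers. Binding was detected with antibodies against each partner (one per run).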
# [2] = test system: PPARg:RXRa IVT, anti-PPARg (NR concentration 270 nM, RXRa partner concentration 90 nM)
# How it was run: as §1
# [3] = test system: PPARg DBDmut:RXRa IVT, anti-PPARg (DBD mutation: PPARg1 K132A/R137A, NR concentration 270 nM, RXRa partner concentration 90 nM)
# How it was run: as §1
# [4] = test system: PPARg DBDmut IVT, anti-PPARg (DBD mutation: PPARg1 K132A/R137A, NR concentration 270 nM)
# How it was run: as §1
# [5] = test system: PPARg homodimer (NR concentration 180 nM)
# How it was run: as §1
# [6] = test system: PXR:RXRa (NR concentration 270 nM, RXRa partner concentration 90 nM)
# How it was run: as §1
# [7] = test system: PXR homodimer (NR concentration 270 nM)
# How it was run: as §1
# [8] = test system: RARa:RXR (NR concentration 270 nM, RXRa partner concentration 90 nM)
# How it was run: as §1
# [9] = test system: RARa homodimer (NR concentration 270 nM)
# How it was run: as §1
# [10] = test system: RARb:RXRa (NR concentration 270 nM, RXRa partner concentration 90 nM)
# How it was run: as §1
# [11] = test system: RARb homodimer (NR concentration 270 nM)
# How it was run: as §1
# [12] = test system: RARg:RXRa (NR concentration 270 nM, RXRa partner concentration 90 nM)
# How it was run: as §1
# [13] = test system: RARg homodimer (NR concentration 270 nM)
# How it was run: as §1
# [14] = test system: RXRa DBDmut IVT, anti-RXR (DBD mutation: RXRa K156A/R161A, NR concentration 90 nM)
# How it was run: as §1
# [15] = test system: RXRa homodimer (NR concentration 180 nM)
# How it was run: as §1
# [16] = test system: THRa:RXRa (NR concentration 90 nM, RXRa partner concentration 90 nM)
# How it was run: as §1
# [17] = test system: THRa homodimer (NR concentration 90 nM)
# How it was run: as §1
# [18] = test system: VDR:RXRa (NR concentration 270 nM, RXRa partner concentration 90 nM)
# How it was run: as §1
# [19] = test system: VDR homodimer (NR concentration 270 nM)
# How it was run: as §1
Sequence,PBM binding z-score [1],PBM binding z-score [2],PBM binding z-score [3],PBM binding z-score [4],PBM binding z-score [5],PBM binding z-score [6],PBM binding z-score [7],PBM binding z-score [8],PBM binding z-score [9],PBM binding z-score [10],PBM binding z-score [11],PBM binding z-score [12],PBM binding z-score [13],PBM binding z-score [14],PBM binding z-score [15],PBM binding z-score [16],PBM binding z-score [17],PBM binding z-score [18],PBM binding z-score [19]
ATCGAAAGGTCGTGAGGTGATTATACAGAAAGGC,0.336,1.93,1.12,1.16,1.42,3.14,0.165,3.89,0.608,4.08,2.49,4.47,3.99,1.6,5.42,3.17,1.15,3.61,1.07
ACTATTAATTGACTTAGGGCAACCGATACGACGC,0.595,0.509,0.998,1.47,1.74,0.334,1.65,0.245,2.46,0.883,1,0.766,0.814,0.828,0.409,0.884,1.15,0.425,1.24
CGTTCAAGGTCAGCAGGTCAGTGAAAGCGACGTG,3.85,4.34,0.78,0.144,2.98,4.06,1.14,5.42,1.55,5.54,5.45,6.75,7.14,3.31,5.46,4.18,3.13,4.25,2.25
CCTCGGAGGATAACAGGAGGTCAGAGCTGCCAGA,-0.616,0.0476,-0.938,-1.92,1.75,1.78,0.657,2.39,0.565,1.99,2.61,2.32,2.11,-0.476,1.73,2.4,0.791,1.5,0.96
CCAACTGGGCCAAAGGTCATTGATTCCAATGCTC,5.49,7,0.378,1.89,3.57,5.33,1.49,6.04,0.958,4.35,4.44,5.57,4.82,1.61,5.9,3.07,0.791,4.72,2.39
ACACACAGGTGAGTGAAGGTAACTCAGCTGGACG,0.846,1.04,0.1,-0.00713,0.147,-0.122,-0.17,0.0752,-0.0711,0.791,-0.00486,0.394,0.59,-0.0875,0.549,1.57,-0.409,-0.0221,-0.0907
ATCTCTCGGTAAAGATAGTTCAGTGAATGCAAAT,-0.304,0.216,0.814,0.624,1.08,0.754,0.572,0.965,1.32,0.868,1.07,0.757,0.753,-0.259,0.154,0.376,0.031,0.595,0.334
CCTGCTAGGTCAATGGTCATCTAAAGCAGCTCGC,4.11,3.89,-0.358,-0.372,1.1,1.35,-0.609,2.05,-0.14,3.75,2.97,3.73,4.61,1.79,2.51,2.23,0.612,1.31,0.333
TCTGCTAGGTCAGTTGGTCAGCAAACGAGCTGCC,2.75,2.88,0.288,0.656,0.233,0.285,-0.998,0.565,-1.22,3.25,2.52,2.78,3.8,0.526,0.98,1.35,-0.0215,0.276,-0.695
ATATGTAGGTTAAGAGTCATTCAGGTTGGTTCGC,7.43,7.13,1.39,1.44,2,1.5,0.614,1.5,1.72,1.42,1.26,1.23,1.13,0.882,1.53,1.24,0.283,1.6,1.24
AGTCAAAGTTCACTAGGTAACGTCAGATTCAGCT,2.77,4.95,1.36,0.959,2.35,3.97,3.07,3.22,1.07,4.88,3.86,5.2,5.98,4.32,4.31,1.96,0.43,3.95,3.7
GCTTACGGGTCAAAGGTTATCGCATGAATAGAAT,5.17,6.06,0.968,0.942,2.75,6.19,0.364,8.16,0.571,4.76,3.45,7.02,5.01,2.6,9.64,3.98,0.155,5.72,1.59
CCTAGTTGGTCAAGGTCACACAGGCTATAGGTAC,2.08,3.64,0.89,0.538,3.81,4.67,3.92,4.96,2.03,4.34,4.45,4.8,5.13,2.24,4.86,4.16,4.07,4.72,4.27
AGAATGAGGTTATACGTAGATCAAGGAAGAAAGT,4.05,2.17,1.37,0.946,1.39,1.25,0.179,1.97,0.408,1.58,0.606,1.96,1.11,1.82,2.3,2.04,0.406,1.33,0.854
CCTCGCAGGCCAGGGTCACTCAAGCATTTCGCTT,-0.539,0.241,-0.923,-1.57,1.02,2.49,-0.431,3.1,-0.222,2.54,2.71,2.93,2.2,0.363,3.06,2.84,1.2,2.41,1.43
